About 83,000 compounds went through this panel and 20% of them were active in at least one assay; those are over-represented in the sample as a whole.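 How to read the values: 0–100, growth inhibition (40 = 60% inhibited); 0, no net growth; -100 to 0, cell death (-40 = 40% of starting cells died; -100 = all dead).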 The source made the active and inactive calls. The calls were made as follows: active = growth percent below 10; inactive = the rest.
Legend:
Experiment in all cases: NCI-60 one-dose screen, 48 h (100 = growth as untreated, 0 = no growth, -100 = all killed)
Details in all cases: 10 µM unless noted
NCI-H23 lung = tested on: NCI-H23 lung
NCI-H226 lung = tested on: NCI-H226 lung
NCI-H322M lung = tested on: NCI-H322M lung
HOP-62 NSCLC = tested on: HOP-62 NSCLC
NCI-H460 lung = tested on: NCI-H460 lung
HOP-92 NSCLC = tested on: HOP-92 NSCLC
NCI-H522 lung = tested on: NCI-H522 lung
A549/ATCC NSCLC = tested on: A549/ATCC NSCLC
786-0 renal = tested on: 786-0 renal
COLO 205 colon = tested on: COLO 205 colon

Measured: growth

N#Cc1nn(-c2ccccn2)c(N)c1C#N
inactive: NCI-H23 lung 105% | NCI-H226 lung 106% | NCI-H322M lung 107% | HOP-62 NSCLC 97.1% | NCI-H460 lung 106% | HOP-92 NSCLC 101% | NCI-H522 lung 67.4% | A549/ATCC NSCLC 97.5% | 786-0 renal 98% | COLO 205 colon 106%

CCCS(=O)(=O)Nc1cccc(Nc2ncnc3cc(NC(=O)CCl)ccc23)c1Cl
active: NCI-H23 lung -52.2% | NCI-H226 lung -18.3% | NCI-H322M lung 3.52% | HOP-62 NSCLC -77.3% | NCI-H460 lung -41.1% | HOP-92 NSCLC -85.9% | NCI-H522 lung -60% | A549/ATCC NSCLC -5.2% | 786-0 renal -88.2% | COLO 205 colon -68.9%

C=C(CNCCO)[C@@H]1CC[C@]2(CO)CC[C@]3(C)[C@H](CC[C@@H]4[C@@]5(C)CCC(NCCO)C(C)(C)[C@@H]5CC[C@]43C)[C@@H]12 (stereo not given in full)
inactive: NCI-H23 lung 95.5% | NCI-H226 lung 96.5% | NCI-H322M lung 89.2% | HOP-62 NSCLC 93.4% | NCI-H460 lung 50.3% | HOP-92 NSCLC 65.5% | NCI-H522 lung 66.6% | A549/ATCC NSCLC 61.4% | 786-0 renal 67.4% | COLO 205 colon 62.5%

O=C(NS(=O)(=O)c1ccccc1)n1cc(-c2ccncc2)c(-c2cc(O)cc(Cl)c2)n1
inactive: NCI-H23 lung 104% | NCI-H226 lung 104% | NCI-H322M lung 108% | HOP-62 NSCLC 115% | NCI-H460 lung 111% | HOP-92 NSCLC 103% | NCI-H522 lung 76.1% | A549/ATCC NSCLC 97.5% | 786-0 renal 98% | COLO 205 colon 114%

O=C(N/N=C/c1ccccc1Cl)c1ccccc1Nc1ccnc(C(F)(F)F)c1
active: NCI-H226 lung 3.35% | NCI-H322M lung 6.53% | HOP-62 NSCLC 1.91% | NCI-H460 lung 3.5% | HOP-92 NSCLC -17.1% | NCI-H522 lung -20.5% | A549/ATCC NSCLC 7.28% | 786-0 renal -30.4% | COLO 205 colon -38%
inactive: NCI-H23 lung 16%

Clc1ccc(C2=Nn3c(nnc3-c3cc(Cl)cc(Cl)c3Cl)SC2)cc1
active: 786-0 renal 3.83%
inactive: NCI-H23 lung 65.8% | NCI-H226 lung 75.3% | NCI-H322M lung 71.4% | HOP-62 NSCLC 16.2% | NCI-H460 lung 16.4% | HOP-92 NSCLC 55.6% | NCI-H522 lung 21.4% | A549/ATCC NSCLC 58.2% | COLO 205 colon 40.5%

Cc1ccccc1NC(=O)c1sc2nc3c(cc2c1N)CCCC3
inactive: NCI-H23 lung 47.2% | NCI-H226 lung 63.4% | NCI-H322M lung 51.1% | HOP-62 NSCLC 27.4% | NCI-H460 lung 11% | HOP-92 NSCLC 17.3% | NCI-H522 lung 11.1% | A549/ATCC NSCLC 34.3% | 786-0 renal 33.7% | COLO 205 colon 15.5%

O=C(c1ccc(F)cc1)C1CCN(CCn2c(=O)[nH]c3ccccc3c2=O)CC1
inactive: NCI-H23 lung 99.6% | NCI-H226 lung 97.8% | NCI-H322M lung 105% | HOP-62 NSCLC 108% | NCI-H460 lung 122% | HOP-92 NSCLC 87.8% | NCI-H522 lung 82.9% | A549/ATCC NSCLC 107% | 786-0 renal 97% | COLO 205 colon 103%

COc1ccc(N2C(=O)/C(=C/C(Cl)=C/c3ccc([N+](=O)[O-])cc3)SC2=S)cc1
active: NCI-H23 lung -1.85% | NCI-H226 lung -31% | HOP-62 NSCLC -9.71% | NCI-H460 lung 0.356% | HOP-92 NSCLC -33.8% | NCI-H522 lung -42.5% | A549/ATCC NSCLC -0.282% | 786-0 renal -77.7% | COLO 205 colon -36%
inactive: NCI-H322M lung 31.2%

CO[C@]12C=C/C(=C(/C(=O)OCc3cccnc3)C(=O)CCCCCCCC[C@]3(OC)C=C/C(=C(/C(=O)OCc4cccnc4)C(=O)CCCCCCCC1)O3)O2
active: NCI-H23 lung -75.3% | NCI-H226 lung -78.1% | NCI-H322M lung -85% | HOP-62 NSCLC -33.1% | NCI-H460 lung -18.3% | HOP-92 NSCLC -28.5% | NCI-H522 lung -39.6% | A549/ATCC NSCLC -19.6% | 786-0 renal -64.1% | COLO 205 colon -56.5%

O=C(Cn1cc(CSc2nc3ccccc3o2)nn1)Nc1ccc([N+](=O)[O-])cc1
inactive: NCI-H23 lung 97.8% | NCI-H226 lung 99.4% | NCI-H322M lung 102% | HOP-62 NSCLC 83.7% | NCI-H460 lung 98.5% | HOP-92 NSCLC 95.2% | NCI-H522 lung 78.5% | A549/ATCC NSCLC 101% | 786-0 renal 99.1% | COLO 205 colon 110%

COc1cc2c(cc1OC)CC[N+](CCC[N+](C)(C)C)=C2
inactive: NCI-H23 lung 106% | NCI-H226 lung 104% | NCI-H322M lung 88.6% | HOP-62 NSCLC 84% | NCI-H460 lung 109% | HOP-92 NSCLC 96.1% | NCI-H522 lung 80.3% | A549/ATCC NSCLC 97.4% | 786-0 renal 96.2% | COLO 205 colon 108%

CCCCN(CCC#N)C(N)=O
inactive: NCI-H23 lung 115% | NCI-H226 lung 103% | NCI-H322M lung 107% | HOP-62 NSCLC 105% | NCI-H460 lung 108% | HOP-92 NSCLC 97.2% | NCI-H522 lung 105% | A549/ATCC NSCLC 109% | 786-0 renal 92% | COLO 205 colon 120%

CC1=C(C(=O)OCc2ccccc2)C(c2ccc3c(c2)OCO3)n2c(nc3ccccc32)N1 (stereo not given)
inactive: NCI-H23 lung 49.3% | NCI-H226 lung 58.2% | NCI-H322M lung 47% | HOP-62 NSCLC 44.2% | HOP-92 NSCLC 78.5% | NCI-H522 lung 26.3% | A549/ATCC NSCLC 47.1% | 786-0 renal 43.1% | COLO 205 colon 37.2%
active: NCI-H460 lung 6.62%
